Screening data as filed in PubChem BioAssay.
TWEAK-Fn14 inh – inhibitors of TWEAK-Fn14 interaction signaling | TWEAK-stimulated Fn14 reporter cells, luciferase luminescence, 8 h | AID 1159606 | inhibition, % at 10 µM | actives 2% (n = 360,000); in the data active = inhibition above about 50%
LGR2 antag – inhibitors of bursicon-induced Drosophila LGR2 receptor cAMP signaling; HEK293 LGR2, CRE-luciferase, bursicon-stimulated, 4 h; inhibition, % at 9.99 µM; actives 0.35% (n = 380,000);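 active = drop in luminescence signal, shown as inhibition above about 50% in the replicate tests, limit read from the data, passing the limit was not always enough; inconclusive = probably only some replicates passing the limit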;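 note: agonist challenge used bursicon conditioned medium at about half maximal strength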
TROY signal inh – TROY signaling inhibition. AID 1347056. inhibition, % at 10 µM. actives 0.98% (n = 360,000). Q293 LMP1-TROYcd NF-kB luciferase reporter, 4 h;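 active = compounds whose plate-normalised and pattern-corrected inhibition of the luciferase reporter signal at the single screening dose is 50% or more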
PAX8 inh HTS – PAX8 transcriptional activity inhibition; RMG-I TPO-luciferase reporter, SteadyGlo, 24 h; inhibition, % at 12.6 µM; actives 1.2% (n = 360,000); AID 652154;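 active = mean replicate inhibition at least 60% with every replicate also reaching 60%; inconclusive = only one of the two criteria is met; inactive = mean below 60% and not all replicates reaching 60%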;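 note: luciferase light reporting Pax8 driven TPO promoter activity; plate controls were median of neutral control wells for no effect and mitoxantrone controls for full effect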
EWS-Fli block – blocks EWS/Fli oncoprotein-driven transcription; A673 NR0B1-luciferase reporter, viability-normalised; inhibition, % at 12.6 µM; actives 0.67% (n = 350,000); AID 651661;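 active = mean inhibition of at least 50% after viability correction, with every replicate also passing that limit; inconclusive = mean reaches 50% but only one of two replicates passes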;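 note: firefly luciferase signal divided by Alamar Blue viability fluorescence both relative to DMSO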
EBV LMP1 NFkB – Epstein-Barr LMP1 NF-kappaB reporter inhibition. LMP1-induced NF-kappaB luciferase reporter cells, luminescence. inhibition, % at 12.5 µM. actives 0.69% (n = 350,000); in the data active = inhibition above about 41%; inconclusive = no clear call, values can overlap the other calls;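 note: 0% = neutral control wells and 100% = reference inhibitor control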
Active calls of the source: *; ? = inconclusive; . = no result given. Sampled rows, rich in hits. Any-hit rate of the full collection: about 3.2%.

SMILES | TWEAK-Fn14 inh | LGR2 antag | TROY signal inh | PAX8 inh HTS | EWS-Fli block | EBV LMP1 NFkB
CC1=CC(C)CC(C)OC(=O)CC(c2ccc(O)cc2)NC(=O)C(Cc2c(Br)[nH]c3ccccc23)N(C)C(=O)C(C)NC(=O)C(C)C1 (centres undefined) | 4 | 82* | 70* | 102* | -25 | -2
O=C(Cc1ccncc1)N1CCCCN2[C@H](C1)[C@@H](c1ccc(C#CC3(O)CCCC3)cc1)[C@@H]2CO | . | -6 | . | 6 | . | .
C=C1C(=O)O[C@H]2[C@H]1[C@H](OC(=O)CC(=O)O[C@@H]1C[C@@H](C)[C@@H]3C=CC(=O)[C@@]3(C)[C@H]3OC(=O)C(=C)[C@H]13)C[C@@H](C)[C@H]1C=CC(=O)[C@]12C | 17 | -7 | -15 | 68* | 4 | -7
CC(C)c1oc(=O)cc2c1[C@@H](O)[C@H]1OC(=O)[C@@]3(C)C[C@@H](O)[C@@H](O)[C@@]2(C)C13 (some centres undefined) | 88* | 78* | 38 | 86* | 49 | 17
CC1(C(=O)O)CC12c1ccccc1-c1ccccc12 (centres undefined) | 1 | 8 | 7 | . | 2 | 74*
C=C1C(=O)O[C@H]2C[C@@H](C)[C@@H]3C=CC(=O)[C@@]3(C)C[C@H]12 | . | 82* | . | 108* | 59* | .
c1cncc(-c2ccc(C3[C@H]4CNC[C@@H]3N4CC3CC3)cc2)c1 (some centres undefined) | . | -4 | . | -9 | -12 | .
CN(C)Cc1ccccc1OC(=O)N(C)C | -2 | . | -7 | . | . | -9
CNC(=O)Oc1ccc(-c2cn3cc(C)ccc3n2)cc1 | 64* | . | 33 | 40 | 70* | 64*
CN(C)CC#Cc1ccc([C@@H]2[C@H]3CN(C(=O)Cc4ccccn4)CCCCN3[C@H]2CO)cc1 | . | -10 | . | 8 | 0 | .
CNC(=O)Oc1cccc2ccccc12 | 27 | -14 | -17 | 17 | 21 | -6
OCC1OC(n2cnc3cc(Cl)c(Cl)cc32)C(O)C1O (centres undefined) | 21 | 19 | 54* | -31 | 14 | .
NC(=O)c1c(Br)n(C2OC(CO)C(O)C2O)c2ncnc(N)c12 (centres undefined) | 18 | 7 | 10 | 85* | 32 | -6
COc1ccc(-c2ccc([C@H]3[C@H](CO)N4CCCCN(C(=O)Cc5ccccc5)C[C@@H]34)cc2)cc1 | . | 8 | . | -28 | . | .
Cc1nc2c(=O)n(C)c(=O)nc-2n(C)n1 | 102* | . | 86* | . | . | 91*
CCOc1ccc(-c2cc(C)[n+](CCN3CCOCC3)c(-c3ccc(OCC)cc3)c2)cc1 | -11 | 8 | 13 | 98* | 7 | 5
CC(C)NC(=O)N1[C@@H]2c3ccc(-c4cccc(C(=O)N(C)C)c4)c(=O)n3C[C@H]1[C@H](CO)[C@H]2C(=O)O | . | 1 | . | . | -3 | .
COC(=O)C1=C(c2cccc(OCc3ccccc3)c2)C[C@@H]2CC[C@H]1N2C(=O)NCc1cc(C)oc1C(F)(F)F | 20 | 7 | -5 | 63* | 5 | -2
COC(=O)C1=C(c2ccc(-c3ccccc3)c(F)c2)C[C@@H]2CC[C@H]1N2C(=O)N1CCC(C)CC1 | 25 | . | 13 | 20 | 16 | 45*
COC(=O)[C@@H]1[C@@H](CO)[C@@H]2Cn3c(ccc(C4=CCCC4)c3=O)[C@H]1N2CC1CCCCC1 | . | -8 | . | . | 1 | .
CC1CCC/C=C/C2CC(O)CC2C(O)/C=C/C(=O)O1 (centres undefined) | 76* | . | -54 | 127* | . | -172
O=C(O)[C@@H]1[C@@H](CO)[C@@H]2Cn3c(ccc(-c4cncnc4)c3=O)[C@H]1N2C(=O)NC1CCCC1 | . | 4 | . | -10 | 14 | .
COc1cc(/C=C/[N+](=O)[O-])ccc1OC(=O)c1cccnc1 | 47 | . | 66* | 15 | 56* | 18
O=C1NC(=O)C(=Cc2ccc(-c3ccc(S(=O)(=O)N4CCOCC4)cc3)o2)C(=O)N1 | 5 | . | -14 | -28 | -5 | -15
CCOC(=O)c1c(N)n(Cc2ccc(OC)cc2)c2nc3ccccc3nc12 | . | 4 | . | . | . | .
SMILES | TWEAK-Fn14 inh | LGR2 antag | TROY signal inh | PAX8 inh HTS | EWS-Fli block | EBV LMP1 NFkB
O=C(O)CCCOc1ccc(Cl)cc1Cl | 22 | . | -6 | -19 | -3 | 59*
CC(C)CNC(=O)c1c(N)n(Cc2ccco2)c2nc3ccccc3nc12 | 38 | . | 16 | . | . | 1
CN1CCN(c2ccc([N+](=O)[O-])c3no[n+]([O-])c23)CC1 | 104* | 105* | -8 | 88* | 33 | 76*
CC(=O)OC1CC2OC3C=C(C)CCC3(C)C1(C)C21CO1 (centres undefined) | 98* | 104* | 84* | . | 43 | .
COC(=O)[C@H]1[C@H](CO)[C@H]2Cn3c(ccc(-c4ccccc4)c3=O)[C@@H]1N2S(=O)(=O)c1ccccc1C | . | -13 | . | 2 | 50 | .
O=C(Cc1cccnc1)N1CCCCN2[C@@H](CO)[C@@H](c3ccc(C#CC4CC4)cc3)[C@@H]2C1 | . | . | . | 3 | -9 | .
CC(C)=CCc1c(O)cc2c(c1O)C(=O)CC(c1ccc(O)cc1)O2 (centres undefined) | 35 | -2 | 52* | . | 6 | -1
CCN1CCN(CC(c2ccccc2)c2ccccc2)CC1 | 7 | -6 | 15 | 20 | 14 | 9
COC(=O)[C@H]1[C@H](CO)[C@H]2Cn3c(ccc(C4=CCCCC4)c3=O)[C@@H]1N2CC1CC1 | . | 0 | . | . | -74 | .
C=C1C(=O)O[C@@H]2C[C@@H](C)[C@@H]3C=CC(=O)[C@@]3(C)[C@@H](OC(=O)CC(=O)O[C@H]3[C@@H]4C(=C)C(=O)O[C@@H]4C[C@@H](C)[C@@H]4C=CC(=O)[C@]43C)[C@H]12 | 105* | . | 89* | 109* | 55* | 92*
Nc1ncnc2c1ncn2[C@@H]1O[C@H](COP(=O)(O)CP(=O)(O)O)[C@@H](O)[C@H]1O | 2 | 33 | 0 | -17 | 9 | 8
CCCNC(=O)c1c(N)n(Cc2ccc3c(c2)OCO3)c2nc3ccccc3nc12 | 31 | . | 58* | . | . | -4
O=C(O)C[C@@H]1CC[C@H]2NC[C@H](O)COC[C@@H]2O1 | . | 4 | . | -12 | 1 | .
CCCCCCOc1ccc(CN2CCN(CCO)CC2)cc1 | 43 | 34 | 56* | . | . | 10
N#Cc1cccc(-c2ccc([C@@H]3[C@H]4CN(C(=O)Cc5ccccc5)CCCCN4[C@H]3CO)cc2)c1 | . | 14 | . | 29 | 14 | .
COC(=O)[C@H]1[C@H](CO)[C@H]2Cn3c(ccc(/C=C/c4ccccc4)c3=O)[C@@H]1N2C(=O)C1CC1 | . | -8 | . | . | 22 | .
CNC(=O)Oc1cccc(-c2cn3cc(Cl)ccc3n2)c1 | 35 | 82* | 30 | 14 | . | 9
COC(=O)C1=C(c2ccc(OCc3ccccc3)cc2)C[C@@H]2CC[C@H]1N2C(=O)NCc1ccc([N+](=O)[O-])cc1 | 46 | 10 | 13 | 68* | 10 | 2
COc1ccc(Cn2c(N)c(C(=O)NCc3ccco3)c3nc4ccccc4nc32)cc1OC | 19 | . | 67* | . | . | 3
COC(=O)C1=C(c2ccc(-c3ccccc3)c(F)c2)C[C@@H]2CC[C@H]1N2C(=O)N1CCC(O)CC1 | 8 | -5 | 13 | 0 | 14 | 18
COC(=O)[C@@H]1[C@@H](CO)[C@@H]2Cn3c(cccc3=O)[C@H]1N2Cc1nccs1 | . | -7 | . | -10 | -6 | .
